Assay in all cases: thermal shift delta Tm vs DMSO control; higher = stronger stabilization (binding)
Conditions in all cases: 12.5 µM; protein concentration 2 µM

In test [1] the test system is LOC_OS01G57100-cb003. The method in brief: (§1)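 Thermal shift values come from differential scanning fluorimetry on purified rice kinase domains made in E. coli, with melting temperatures obtained from Boltzmann fits. Samples of 19.5 μl held 2 μM kinase, 100 mM potassium phosphate pH 7.5, 150 mM NaCl, 10% glycerol, 5 × SYPRO Orange and compound in DMSO, and were heated from 25°C to 95°C at 0.05°C/s. Each shift is a triplicate mean relative to the DMSO-only protein sample.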

The test system of test [2] is LOC_OS01G60330-cb001. The essentials:
as §1

Test [3] concerns LOC_OS01G60700-cb002. The essentials:
as §1

Test [4] deals with LOC_OS01G63280-cb003. The method in brief:
as §1

Test [5] has as its system LOC_OS01G67340-cb003. The method in brief:
as §1

Test [6] deals with LOC_OS01G70970-cb002. The method in brief: as §1
In test [7] the test system is LOC_OS02G07810-cb001. The essentials:
as §1

In test [8] the test system is LOC_OS02G08530-cb003. The essentials:
as §1

Test [9] deals with LOC_OS02G14120-cb001. The method in brief: as §1
Test [10] deals with LOC_OS02G17970-cb001. The essentials: as §1
Test [11] has as its system LOC_OS02G45750-cb003. The essentials: as §1
In test [12] the test system is LOC_OS02G54510-cb004. The essentials:
as §1

For test [13], the system named is LOC_OS03G04050-cb001. The method in brief:
as §1

Test [14] deals with LOC_OS03G12390-cb001. The essentials:
as §1

Test [15] has as its system LOC_OS03G27990-cb004. The method in brief:
as §1

Test [16] concerns LOC_OS03G50450-cb001. The essentials: as §1
The subject of test [17] is LOC_OS03G50810-cb003. The essentials:
as §1

In test [18] the test system is LOC_OS04G35114-cb001. The method in brief:
as §1

Test [19] has as its system T1, LOC_OS04G38480-cb003.
T1 sequence (whole entry): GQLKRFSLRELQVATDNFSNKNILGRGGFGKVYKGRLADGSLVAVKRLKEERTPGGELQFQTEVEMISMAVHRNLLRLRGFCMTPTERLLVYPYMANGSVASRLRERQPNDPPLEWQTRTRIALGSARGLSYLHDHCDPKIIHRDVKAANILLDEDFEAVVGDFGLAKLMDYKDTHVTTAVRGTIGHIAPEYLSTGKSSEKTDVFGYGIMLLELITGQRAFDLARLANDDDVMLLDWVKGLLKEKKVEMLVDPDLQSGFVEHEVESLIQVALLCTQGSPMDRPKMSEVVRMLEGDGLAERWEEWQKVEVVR
The essentials:
as §1

Test [20] concerns T2, LOC_OS04G41100-cb001.
T2 sequence (whole entry): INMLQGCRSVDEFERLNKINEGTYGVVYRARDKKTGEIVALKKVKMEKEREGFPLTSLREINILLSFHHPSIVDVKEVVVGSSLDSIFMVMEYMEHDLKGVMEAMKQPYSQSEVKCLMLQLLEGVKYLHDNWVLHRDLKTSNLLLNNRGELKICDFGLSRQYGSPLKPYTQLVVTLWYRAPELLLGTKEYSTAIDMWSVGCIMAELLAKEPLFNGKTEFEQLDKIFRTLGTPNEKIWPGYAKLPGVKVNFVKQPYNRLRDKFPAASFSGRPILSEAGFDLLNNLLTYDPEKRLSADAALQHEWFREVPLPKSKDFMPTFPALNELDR
The essentials: as §1

The structures appear in SMILES notation.
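Further: purified Escherichia coli-expressed rice kinase domain construct.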

Turning to `O=C(NCc1ccccc1)c1csc(Nc2ccncn2)n1` [Thiazovivin], the “thermal shift delta Tm” value in test [1] came out at 1.74 °C; in [2], 1.17 °C; in [3], 0.63 °C; in [4], 0.81 °C; in test [5], 0.47 °C; in test [6] it was 0.09 °C. Moreover, the “thermal shift delta Tm” value in test [7] was determined as 1.58 °C; in test [8], 0.69 °C; in test [9] it was 0.71 °C; in test [10], 1.26 °C; in [11], 0.91 °C; in [12] it was 0.46 °C. Moreover, the “thermal shift delta Tm” value in [13] was 0.67 °C; in [14], 1.49 °C; in [15] it was 0.04 °C; in [16], 0.18 °C; in test [17] it was 0.53 °C; in test [18], 1.56 °C. In addition, the “thermal shift delta Tm” value in [19] is 0.41 °C; in test [20] it was 0.67 °C.

Consider `CCCCNc1ncc(C(=O)NCc2ccc(-n3ccnc3)cc2)c(NC2CCC(O)CC2)n1` (stereo not given), for which the “thermal shift delta Tm” value in test [1] was 2 °C; in test [2], 9.72 °C; in [3], 1.49 °C; in [4] it was 0.72 °C; in [5], 10.2 °C; in [6], 4.54 °C. For the same molecule, the “thermal shift delta Tm” value in test [7] came to 0.76 °C; in test [8], 4.03 °C; in test [9], 7.7 °C; in test [10], 1.08 °C; in [11], 12.4 °C; in test [12] it was 0.46 °C. Also, the “thermal shift delta Tm” value in test [13] is 0.27 °C; in test [14] it was 2.82 °C; in test [15], 5.72 °C; in [16], 1.85 °C; in test [17], 4.77 °C; in [18], 9.02 °C. The “thermal shift delta Tm” value was determined as 2.91 °C in [19] and 0.89 °C in test [20].

As for `CC(C)N(CCC(=O)c1ccc2ccccc2c1)Cc1ccccc1`, the “thermal shift delta Tm” value in [1] is 1.6 °C; in [2], -0.95 °C; in test [3] it was 1.89 °C; in test [4], -2.65 °C; in test [5], -0.6 °C; in test [6], -5.39 °C. Moreover, the “thermal shift delta Tm” value is 0.33 °C in [7]; -1.55 °C in test [8]; -2 °C in [9]; 5.17 °C in [10]; -0.52 °C in test [11]; -0.55 °C in test [12]. For the same molecule, the “thermal shift delta Tm” value in [13] is 0.06 °C; in [14], -6.73 °C; in test [15], -1 °C; in test [16] it was 0.58 °C; in [17], -1.55 °C; in test [18], -1.2 °C. Moreover, the “thermal shift delta Tm” value in test [19] turned out to be 0.27 °C; in test [20], 2.52 °C.

Turning to `CN(C[C@@H]1COCCO1)S(=O)(=O)Nc1ccc2ccc3ncc(-c4cnn(C)c4)cc3c(=O)c2c1`, the “thermal shift delta Tm” value in test [1] came out at 2.19 °C; in [2], 0.33 °C; in [3], 1.15 °C; in test [4], 1.83 °C; in test [5], 0.51 °C; in test [6], 9.99 °C. The “thermal shift delta Tm” value in test [7] turned out to be 1.23 °C; in [8] it was 1.58 °C; in [9], 8.53 °C; in test [10] it was 0.59 °C; in [11] it was 9.61 °C; in test [12], 0.42 °C. Further, the “thermal shift delta Tm” value turned out to be 0.37 °C in [13]; 0.09 °C in [14]; 1.72 °C in test [15]; 0.44 °C in [16]; 3.78 °C in test [17]; 7.88 °C in [18]. Further, the “thermal shift delta Tm” value in test [19] is 2.89 °C; in test [20] it was 0.3 °C.

With `CO[C@H]1C[C@@H]2CC[C@@H](C)[C@@](O)(O2)C(=O)C(=O)N2CCCC[C@H]2C(=O)O[C@H]([C@H](C)C[C@@H]2CC[C@H](n3cnnn3)[C@H](OC)C2)CC(=O)[C@H](C)/C=C(\C)[C@@H](O)[C@@H](OC)C(=O)[C@H](C)C[C@H](C)/C=C/C=C/C=C/1C` [Zotarolimus(ABT-578)], the “thermal shift delta Tm” value stood at 2.14 °C in test [1]; 2.43 °C in [2]; 1.29 °C in test [3]; 0.68 °C in [4]; 0.45 °C in [5]; 0.71 °C in [6]. For the same molecule, the “thermal shift delta Tm” value in test [7] was 1.19 °C; in test [8], 0.56 °C; in [9], 0.48 °C; in test [10], 1.06 °C; in test [11], 1.04 °C; in [12], 0.46 °C. The “thermal shift delta Tm” value was determined as 0.79 °C in [13]; 0.05 °C in [14]; 0.77 °C in [15]; 0.89 °C in test [16]; 0.33 °C in test [17]; 0.66 °C in [18]. For the same molecule, the “thermal shift delta Tm” value in test [19] came to 2.27 °C; in test [20], 0.4 °C.

Take `Cc1c(C(=O)Nc2ccc(Oc3ccnc4[nH]cc(-c5ccccc5)c34)c(F)c2)c(=O)n(-c2ccc(F)cc2)n1C`: the “thermal shift delta Tm” value in test [1] turned out to be 1.48 °C; in test [2], 5.65 °C; in test [3], 1.25 °C; in [4] it was 5.92 °C; in test [5] it was 1.81 °C; in test [6], 1.29 °C. In addition, the “thermal shift delta Tm” value in test [7] was 0.68 °C; in [8] it was 3.76 °C; in test [9] it was 6.85 °C; in test [10] it was 1.44 °C; in test [11] it was 1.92 °C; in [12] it was -0.32 °C. For the same molecule, the “thermal shift delta Tm” value in [13] was 0.37 °C; in test [14], 1.39 °C; in test [15] it was 0.47 °C; in test [16], 0.52 °C; in [17] it was 1.79 °C; in [18], 5.04 °C. Besides, the “thermal shift delta Tm” value came out at 3.56 °C in [19] and 1.06 °C in test [20].

The values are drawn from the supplement of paper PMC9694430.
